Assay results taken from PubChem BioAssay AID602393 (Broad Institute, 2012).
Out of some 350,000 compounds screened, about 7,000 (2%) were called active. Only a selection was taken, and actives are over-represented in it overall. A number with no mark means an inactive call. No stated cut-off is given here; in the data, active means activation above about 40%; inconclusive means no clear call, values can overlap the other calls; inactive means below that.

Assay: Bmi1 luciferase reporter increase in mESCs, primary screen, esBAF inhibitor project, mouse ES cells, Bmi1 luciferase knock-in, single point (AID 602393);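 further: 0% = median of the plate's neutral control wells and 100% = double that signal; a rise in the Bmi1 reporter signal indicates esBAF inhibition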
Settings: 24 h, at 12.5 µM, active compounds read high, 100% = twice the neutral-well signal

SMILES	reporter increase
COc1cccc(NC(=O)N(C)C[C@H]2Oc3ncc(C4=CCCCC4)cc3C(=O)N([C@H](C)CO)C[C@H]2C)c1	6.32%
CC(C)C#Cc1ccc2c(c1)O[C@@H](CN(C)C(=O)C1CC1)[C@H](C)CN([C@H](C)CO)S2(=O)=O	3.19%
CC(C)NC(=O)N(C)C[C@H]1OCCCC[C@H](C)Oc2ccc(NC(=O)Nc3ccc4c(c3)OCO4)cc2C(=O)N([C@H](C)CO)C[C@@H]1C	4.2%
O=C(c1cccs1)N1CCCC(c2nc(-c3ccc(F)cc3)no2)C1 (stereo not given)	51.6% (active)
COc1ccc(/C=C2/CCCc3ccccc3C2=O)cc1	23.6%
CCCNC(=O)C[C@@H]1C[C@@H]2c3cc(N(C)C)ccc3O[C@@H]2[C@H](CO)O1	1.01%
CO[C@@H]1CN(C)C(=O)c2cc(NC(=O)Nc3ccc4c(c3)OCO4)ccc2OC[C@@H](C)NC[C@@H]1C	73.2% (active)
O=S(=O)(Nc1ncnc2sccc12)c1cccc(F)c1	-8.41%
C[C@H](CO)N1C[C@H](C)[C@H](CN(C)Cc2ccc(C(F)(F)F)cc2)Oc2ccc(NC(=O)CCCCCC(=O)Nc3ccccc3N)cc2CC1=O	-12.1%
CC(=O)N1[C@H](CO)[C@H](c2ccc(-c3ccccc3)cc2)[C@H]1CNC(=O)C1CC1	2.48%
N#Cc1ccc(C2N=C(c3ccccc3)NO2)cc1 (stereo not given)	65.2% (active)
O=C(Cc1ccncc1)NCC[C@H]1CC[C@H](NC(=O)C2CC2)[C@H](CO)O1	-2.52%
Cc1ccc(-c2nnc(SC(C)C#N)n2N)cc1 (stereo not given)	0.696%
CCC(=O)N1C[C@H]2[C@@H](c3ccccc31)[C@H](CO)N2Cc1ccccc1F	-1.5%
O=C(NC1CCC1)[C@H]1[C@H](CO)[C@H]2Cn3c(ccc(-c4ccccc4)c3=O)[C@@H]1N2Cc1cocn1	12.8%
CCOc1cc2ccccc2cc1C(=O)Nc1ccccn1	18.4%
O=C(Nc1ccc2c(c1)OCO2)N[C@@H]1CC[C@H](CC(=O)N2CCN(c3ccccc3)CC2)O[C@@H]1CO	-0.613%
C[C@H](CO)N1C[C@H](C)[C@@H](CN(C)Cc2cccc3c2OCCCO3)OCc2cn(nn2)CCCC1=O	-0.925%
CCCOC1CCCN(C(=O)c2cc(COc3cncc(Cl)c3)on2)C1 (stereo not given)	66.1% (active)
CO[C@H]1CN(C)C(=O)c2cc(NC(=O)Nc3cccc(F)c3)ccc2OC[C@@H](C)N(C)C[C@@H]1C	1.05%
CN(C)C(=O)CCc1ccc2c3c([nH]c2c1)[C@]1(C)[C@@H](C(=O)N2CCCCC2)C[C@H](CC(=O)NCCC2=CCCCC2)C(=O)N1CC3	8%
CO[C@H]1CN(C)C(=O)c2cc(NC(=O)Nc3c(C)noc3C)ccc2OC[C@@H](C)N(CCC(F)(F)F)C[C@H]1C	-21.9%
COc1ccc(-c2nc3ccccc3c(=O)n2CCc2ccc(O)cc2)cc1	9.53%
C[C@H]1CN([C@@H](C)CO)C(=O)c2cc(C3=CCCCC3)cnc2O[C@H]1CN(C)Cc1ccncc1	-11.9%
COc1ccc(NS(=O)(=O)c2ccc3oc(SCC(N)=O)nc3c2)cc1	4.52%
CSc1ccccc1OCc1cc(C(=O)N2C[C@H]3CC[C@H]2C3)no1	87.7% (active)
CC(=O)c1c(C)[nH]c(C(=O)COC(=O)c2cccs2)c1C	48.6% (active)

SMILES	reporter increase
O=C(NCCN1CCCC1)[C@@H]1N[C@@H]2c3ccc(-c4ccccc4)c(=O)n3C[C@@H]2[C@H]1CO	-5.2%
Nc1c(C(=O)Nc2ccc3c(c2)OCCO3)nnn1Cc1ccccc1	62.1% (active)
COc1ccc(-c2ccc([C@@H]3[C@@H](CO)N4CCCCN(C(=O)NC(C)C)C[C@H]34)cc2)cc1	-0.595%
Cc1nc2cc(NCc3cccs3)ccc2n1C	35%
Cc1cc(-n2nc(C)cc2C)n2ncc(-c3ccccc3)c2n1	28.6%
CC(C)(c1ccccc1)c1ccc(OCCN2CCCC2)cc1	-18.8%
CC1CCN(Cc2nc3c(c(=O)n(C)c(=O)n3C)n2CCc2ccccc2)CC1	-5.75%
Cc1cc(/C=C2/SC(=O)N(CC(=O)OC(C)C)C2=O)c(C)n1C	83.5% (active)
COCCCN1C(=O)c2ccc(C(=O)OCC(=O)NCc3ccccc3OC)cc2C1=O	-0.788%
CCOC(=O)c1ccc(NC(=O)Cc2cccs2)cc1	49.7% (active)
O=C(Nc1cccc([N+](=O)[O-])c1)N1CCc2ccccc2C1	45.9% (active)
CC(C)(C)NC(=O)NC(=O)COC(=O)CCC1CCCCC1	-5.79%
CN(Cc1nc2ccccc2s1)C(=O)c1ccc(F)cc1	8.62%
CC(C)CNS(=O)(=O)c1ccc(C(=O)Nc2ccc3c(c2)OCO3)cc1	-0.727%
O=C(CN1CCCCCC1)Nc1ccc(Cl)cc1F	-12.4%
COc1ccc2c(Cl)c(-c3nnco3)sc2c1	8.57%
COc1ccccc1-c1cc2nc(NCc3cccc(Cl)c3)ccn2n1	-5.22%
O=C(COc1ccccc1Cl)N1CCCCCCC1	5.02%
CCCN1[C@H](C(=O)NCC)[C@@H](CO)[C@@H]2Cn3c(ccc(C4=CCCC4)c3=O)[C@@H]21	-2.59%
O=C(CN1CCCCCC1)Nc1ccc(Br)cc1Br	56.9% (active)
CCC(C(=O)OC)n1cnc2c(oc3ccccc32)c1=O (stereo not given)	2.51%
C[C@H]1CCCCO[C@@H](CN(C)Cc2ccc3c(c2)OCO3)[C@@H](C)CN([C@@H](C)CO)C(=O)c2cc(NS(=O)(=O)c3ccc(F)cc3)ccc2O1	3.56%
O=C(NCCc1ccccc1)c1cccc(NC(=O)c2ccccc2)c1	42.6% (active)
COCC(=O)N[C@@H]1C=C[C@@H](CC(=O)N2CCCCC2)O[C@@H]1CO	0.0415%
Cc1ccn2c(=O)nc(SCC(=O)NCc3ccc(F)cc3)nc2c1	-3.54%
C[C@@H](O)C#Cc1ccc([C@H]2[C@H](CO)N3CCCCN(C(=O)c4ccc5c(c4)OCO5)C[C@@H]23)cc1	-3.75%
CC(=O)Nc1ccc(NC(=O)CN2CCCC(C)C2)c(Cl)c1 (stereo not given)	49.7% (active)

SMILES	reporter increase
CO[C@H]1CN(C)C(=O)c2ccc(NC(=O)c3cccc(Oc4ccccc4)c3)cc2OC[C@@H](C)NC[C@H]1C	-1.39%
CN1c2ccc(Br)cc2[C@H]2[C@H](CCN2S(=O)(=O)c2ccccc2)[C@@H]1CO	1.11%
CC(C)NC(=O)N(C)C[C@H]1Oc2c(NC(=O)c3ccncc3)cccc2C(=O)N([C@@H](C)CO)C[C@H]1C	1.56%
O=C(COC(=O)c1ccc(O)cc1O)c1ccc2c(c1)OCCO2	90.2% (active)
Cc1noc(C)c1NC(=O)N(C)C[C@@H]1Oc2ccc(NS(=O)(=O)c3ccc(Cl)cc3)cc2C(=O)N([C@@H](C)CO)C[C@H]1C	-6.44%
C[C@@H]1CN([C@@H](C)CO)C(=O)c2cc(-c3ccc(C#N)cc3)cnc2O[C@H]1CN(C)C(=O)CN(C)C	0.919%
O=C(COC(=O)c1ccc(F)cc1)Nc1ccc2c(c1)OCO2	1.17%
CO[C@H]1CN(C)C(=O)c2ccc(NC(=O)c3cnccn3)cc2OC[C@@H](C)N(C(C)=O)C[C@H]1C	-1.77%
COc1cccc(OC)c1OCCN1CCN(C(=O)c2ccco2)CC1	-3.54%
Cc1ccc(S(=O)(=O)Oc2ccc(/C=N/NC(=O)c3ccncc3)cc2)cc1	4.2%
CNC[C@H]1OCCCC[C@H](C)Oc2ccc(NS(C)(=O)=O)cc2C(=O)N([C@@H](C)CO)C[C@H]1C	3.58%
CCOC(=O)c1oc2ccccc2c1NC(=O)c1cccs1	-0.529%
Cc1ccc(C)c(NC2=NCC(=O)N2c2ccc3c(c2)OCCO3)c1	47.5% (active)
Cc1nc2ccc(NC(=O)c3cccc(S(=O)(=O)N4CCOCC4)c3)cc2s1	7.36%
Cc1cc(NC(=O)c2ccc(F)cc2)ccc1NC(=O)c1ccco1	-3.11%
CN(C)c1ccc(/C=C2\NC(=S)N(Cc3ccccc3)C2=O)cc1	42.2% (active)
CC1(C(=O)Nc2cccc(Oc3ccccc3)c2)CCN1Cc1ccccc1Cl (stereo not given)	-0.493%
COC(=O)C[C@H]1CC[C@@H](NC(=O)c2ccccc2)[C@@H](CO)O1	-2.05%
Cc1csc(NC(=O)CN2CCCCCC2)n1	-1.61%
COc1cccc(N(CC(=O)Nc2cccc(F)c2)S(C)(=O)=O)c1	-2.9%
O=C(NNC(=O)c1ccco1)Nc1ccccc1	0.317%
CC(C)NC(=O)Nc1ccc2c(c1)C(=O)N([C@@H](C)CO)C[C@@H](C)[C@@H](CN(C)S(=O)(=O)c1ccc(F)cc1)OCCCC[C@H](C)O2	-2.87%
COc1ccc(NC(=O)Nc2cccc3c2O[C@H](CN(C)Cc2ccc(Cl)c(Cl)c2)[C@H](C)CN([C@@H](C)CO)C3=O)cc1	4.75%
COc1ccccc1C(=O)Nc1ccc2c(c1)C(=O)N(C)C[C@@H](OC)[C@@H](C)CN(CC1CC1)[C@@H](C)CO2	2.64%
CCCOC(=O)c1[nH]c2c(c1C)C(=O)CC(c1cccs1)C2 (stereo not given)	-12.1%
CNC[C@@H]1Oc2cc(-c3ccccc3OC)ccc2S(=O)(=O)N([C@H](C)CO)C[C@H]1C	-6.68%
